Assay results taken from PubChem BioAssay (NCATS).
Records with an inconclusive call do not appear. Calls of active or inactive are those of the source. Unless noted, calls come from the whole dose curve; as a rule, active = well fitted curve in the direction sought with a large enough effect; inconclusive = small, poorly fitted or top-dose-only effect, or another doubt; inactive = no such curve, though single readings can be large; an effect the other way counts as inactive or inconclusive.

Columns and labels:
[1] = AP1 Signaling Pathway (AID 357; active = well fitted curve in either direction with a large enough effect, not every such curve was filed as active;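 note: ME-180 reporter cells stimulated with EGF at its EC50 level; % is set by controls: 0 for no effect and ±100 for the full control effect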); conditions: ME-180 AP-1-bla reporter, EGF-induced, beta-lactamase ratio, 5 h; at 7.69 µM (top of the series) unless noted
Method in brief: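 Cells are seeded overnight, exposed to compound titrations and an EC50 level of EGF for 5 hours at 37 °C, then loaded with CCF4 dye for 2.5 hours. Beta-lactamase activity under the AP-1 element is read as a blue/green ratio.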

[2] = NFAT Signaling Pathway (AID 444; active = well fitted curve in either direction with a large enough effect, not every such curve was filed as active;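 note: carbachol stimulus at about its EC50 of 1 µM final; % is set by controls: 0 for no effect and ±100 for the full control effect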); conditions: Jurkat NFAT-bla M1, carbachol, beta-lactamase ratio, 5 h; at 7.69 µM (top of the series) unless noted
Method in brief: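 Jurkat cells carrying an NFAT-driven β-lactamase reporter and co-transfected muscarinic M1 receptor were treated with compound plus carbachol (1 uM final, an EC50 level) for 5 h at 37 °C. CCF4 loading followed for 1 h at RT; 460/530 nm ratio gave %activity.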

[3] = Stat Signaling Pathway (AID 446; active = well fitted curve in either direction with a large enough effect, not every such curve was filed as active;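 note: ME-180 cervical cancer cells given 40 pM IL-6 alongside compound; SIE-controlled beta-lactamase reporter measured as 460/530 nm FRET emission ratio; % is set by controls: 0 for no effect and ±100 for the full control effect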); conditions: ME-180 SIE beta-lactamase reporter, IL-6 stimulated, 5 h; at 7.69 µM (top of the series) unless noted
Method in brief: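 ME-180 SIE-bla cells; overnight plating; cpd + IL-6 40 pM, 5 h, 37 C; LiveBLAzer 2.5 h RT; 460/530 nm emission ratio. Normalized to 300 pM IL-6 and 125 nM JAK inhibitor controls.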

[4] = molecular target: Glucocorticoid receptor (Homo sapiens) (UniProt P04150); test: GR-GFP Redistribution (AID 450;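 active = compounds whose dose series gives a full or clear partial fitted curve of increased nuclear translocation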; note: potency is the fitted concentration of half-maximal effect); conditions: U2OS GR-GFP nuclear translocation, laser cytometry, 2 h
[5] = molecular target: Glucocorticoid receptor (Homo sapiens) (UniProt P04150); test: GR-EFC Redistribution (AID 451; calls by dose curve; note: potency is the fitted concentration of half-maximal effect); conditions: CHO-K1 GR-EFC translocation, beta-gal luminescence, 2 h
Method in brief: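 CHO-K1 cells stably expressing nuclear-localized β-gal enzyme acceptor and GR fused C-terminally to the enzyme donor fragment; ligand-driven nuclear translocation restores β-gal by complementation. Compounds titrated up to 46 uM final, 2 h at 37 °C; luminescence read.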

[6] = molecular target: Mitogen-activated protein kinase 10 (Mus musculus) (UniProt Q61831); test: JNK3 AlphaScreen Assay (AID 530; active = well fitted curve in either direction with a large enough effect, not every such curve was filed as active;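 note: kinase came from lysate of stimulated human HepG2 cells; signal reports phosphorylation of biotinylated GST-cJun 1-79 at Ser73 with 10 µM ATP; % is set by controls: 0 for no effect and ±100 for the full control effect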)
Method in brief: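 Inhibitors reduce antibody binding to phosphorylated biotin-cJun, lowering AlphaScreen luminescence. Lysates from HepG2 cells pre-activated by IL-1beta plus TNF-alpha supplied JNK3; compounds were titrated.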

[7] = molecular target: 3',5'-cyclic-AMP phosphodiesterase 4B (Homo sapiens) (UniProt Q07343); test: qHTS Assay for Inhibitors of PDE-IV (AID 607; active = well fitted activation curve with a large enough effect in the main read-out, with a control signal flat, not every such curve was filed as active; note: % of control where 0% means no effect)
Method in brief: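 ACTOne HEK293 cells carry a modified cAMP-gated CNG channel and express endogenous PDE4; plated 1000 cells/well, compounds up to 22.9 uM final. Membrane-potential dye fluorescence (ex 535/em 590) was read; parental cells received 10 uM forskolin + 100 uM RO 20-1724.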

[8] = molecular target: Cytochrome P450 2D6 (Homo sapiens) (UniProt P10635); test: qHTS Assay for Inhibitors and Substrates of Cytochrome P450 2D6 (AID 891);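 note: luciferin methyl ether substrate demethylated by CYP2D6 with NADPH regeneration; % is set by controls: 0 for no effect and ±100 for the full control effect; nearly all actives have a fitted effect of over 60% in size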
Method in brief: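 Human CYP2D6 (5 nM) with 30 uM Luciferin-ME EGE (at Km) in 100 mM KPO4, compound preincubated 10 min, then NADPH regeneration system for 60 min at room temperature. Luciferin read by luminescence; normalized to 1.43 uM quinidine.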

[9] = molecular target: Cytochrome P450 2C19 (Homo sapiens) (UniProt P33261); test: qHTS Assay for Inhibitors and Substrates of Cytochrome P450 2C19 (AID 899); note: % is set by controls: 0 for no effect and ±100 for the full control effect; nearly all actives have a fitted effect of over 60% in size
Method in brief: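 NADPH-dependent conversion of Luciferin-H EGE (10uM, at KM) by 5nM enzyme in 50mM KPO4, 60 min at 37C following 10 min compound preincubation. Stopped with luciferin detection buffer; luminescence read after 20 min.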

[10] = molecular target: Cytochrome P450 1A2 (Homo sapiens) (UniProt P05177); test: p450-cyp1a2 (AID 410; calls by dose curve;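 note: -100% = full effect of reference inhibitor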)
Method in brief: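 Luminescent readout of luciferin formed from Luciferin-ME by human CYP1A2; data normalized against complete inhibition by 57 uM furafylline. Enzyme 20nM, substrate 100uM at Km, 100mM KPO4 buffer, 60 min reaction at room temperature.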

[11] = molecular target: Guanine nucleotide-binding protein G(i) subunit alpha-1 (Homo sapiens) (UniProt P63096); test: qHTS Assay for Inhibitors of RGS12 GoLoco Motif Activity (Green Fluorophore) (AID 879);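 note: 0% = labeled peptide with Gαi1 and full inhibition = labeled peptide alone without protein; negative values mean loss of peptide binding seen as reduced polarization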
Method in brief: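 Fluorescence polarization assay: 50 nM Gαi1 with 10 nM FITC-labeled RGS12 GoLoco peptide in 10 mM Tris pH 7.5, 150 mM NaCl, 0.1 mM GDP, 0.05% NP40, 10 min at room temperature with compound.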

[12] = qHTS Assay for Identification of Small Molecule Antagonists for NFkB Signaling Pathway (AID 895; active = well fitted inhibition curve with a large enough effect in the signal ratio, with a control signal flat, not every such curve was filed as active; the % refers to the signal ratio; note: % is set by controls: 0 for no effect and ±100 for the full control effect)
Method in brief: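 NFkB-bla ME-180 cervical carcinoma cells with beta-lactamase reporter under NFkB response element; compounds added, then TNF alpha at 10 pM final (EC50), 5 h at 37 C. LiveBLAzer substrate 2 h, room temperature; emission 460/530 nm at 405 nm excitation.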

[13] = qHTS Assay for Identification of Small Molecule Agonists for Thrombopoietin (TPO) Signaling Pathway (AID 917); note: % is set by controls: 0 for no effect and ±100 for the full control effect
Method in brief: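 Activators of TPO signaling were sought in murine Ba/F3 cells transfected with the human receptor, using a luciferase gene driven by the Glycoprotein IIb promoter; 24-hr compound exposure at 37 C alongside 26 pM TPO, in IL-3-free medium.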

[14] = molecular target: Muscarinic acetylcholine receptor M1 (Rattus norvegicus) (UniProt P08482); test: qHTS Assay for Antagonists of Acetylcholine Muscarinic M1 Receptor: Measurement of IP-One Response (AID 944); note: nearly all actives have a fitted effect of over 75% in size
Method in brief: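 M1-CHO (rat), 2000 cells/well, overnight recovery; cpd 10 min; carbachol EC80 (200 nM), 30 min, HEPES buffer + 50 mM LiCl pH 7.4; IP-One HTRF, Ex 337, Em 620/665 nm.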

[15] = molecular target: Pyruvate kinase (Leishmania mexicana) (UniProt Q27686); test: qHTS Validation Assay for Inhibitors of Leishmania Mexicana Pyruvate Kinase (AID 945);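 note: 0% = DMSO only neutral control wells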
Method in brief: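 Pyruvate kinase activity of E451W LmPYK (0.2 nM) was followed as ATP output after 1 h at room temperature with 0.5 mM PEP and 0.1 mM ADP, detected by PKLight luminescence.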

[16] = molecular target: Pyruvate kinase PKM (Homo sapiens) (UniProt P14618); test: qHTS Assay for Activators of Human Muscle Pyruvate Kinase (AID 954; active = well fitted curve in the direction sought with a large enough effect, not every such curve was filed as active;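 note: 0% = uninhibited enzyme and -100% = no enzyme or full thiadiazolimine inhibition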)
Method in brief: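 Luminescence from a luciferase ATP-detection/stop reagent reported PKM2 activity. Reactions contained 0.1 nM purified human enzyme, 0.5 mM PEP, 0.1 mM ADP and 7 mM MgCl2 at pH 7.2, run 1 h at RT.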

[17] = molecular target: Alpha-galactosidase (Coffea arabica) (UniProt Q42656); test: Counterscreen for Glucocerebrosidase Inhibitors: qHTS Assay for Coffee Bean alpha-Galactosidase at pH 4.5 (AID 957);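 note: plate controls were enzyme alone for no effect and no enzyme for full effect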
Method in brief: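 Coffee bean alpha-galactosidase 2 nM, substrate 4-MU-alpha-Gal 80 uM, pH 4.5 citrate/Tween-20, 20 min RT. Cpd titration 0.7 nM–77 uM. Stop pH 10, fluorescence 365/440 nm; Hill-equation AC50.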

[18] = molecular target: Alpha-galactosidase A (Homo sapiens) (UniProt P06280); test: Counterscreen for Glucocerebrosidase Inhibitors: qHTS Assay for Human alpha-Galactosidase at pH 4.5 (AID 992); note: 0% is about no effect
Method in brief: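 Enzyme at 2 nM final was combined with compound (0.7 nM to 77 uM) and 80 uM 4-methylumbelliferyl alpha-D-galactopyranoside in 50 mM citric acid, 0.005% Tween-20, pH 4.5. After 20 min at room temperature, fluorescence was read (Ex 365/Em 440 nm); AC50 came from Hill fits.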

[19] = molecular target: alpha-glucosidase (Oryza sativa, rice) (UniProt Q653V4); test: Counterscreen for Glucocerebrosidase Inhibitors: qHTS Assay for Rice alpha-Glucosidase at pH 5.0 (AID 997);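 note: 0% = full activity with enzyme and -100% = basal without enzyme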
Method in brief: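 Rice alpha-glucosidase (4 nM final) with 400 uM 4-methylumbelliferyl-alpha-D-glucopyranoside in citrate buffer pH 5.0, 20 min at room temperature, stopped at pH 10; fluorescence 365/440 nm, compounds 0.7 nM–77 uM, AC50 from Hill fits.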

[20] = molecular target: Alpha-galactosidase (Coffea arabica) (UniProt Q42656); test: Counterscreen for Glucocerebrosidase Inhibitors: qHTS Assay for Coffee Bean alpha-Galactosidase at pH 5.9 (AID 998);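 note: plate controls were uninhibited enzyme for no effect and no-enzyme basal signal for full effect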
Method in brief: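 Green coffee bean enzyme (2 nM final) was incubated with compounds (0.7 nM–77 uM) and 4-methylumbelliferyl alpha-D-galactopyranoside (80 uM) in citrate buffer pH 5.9, 20 min at room temperature. High-pH stop; fluorescence 365/440 nm; AC50 from Hill fits.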

[21] = molecular target: Cytochrome P450 3A4 (Homo sapiens) (UniProt P08684); test: qHTS Assay for Activators of Cytochrome P450 3A4 (AID 885); note: nearly all actives have a fitted effect of over 65% in size
Method in brief: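 20nM CYP3A4 + 25uM Luciferin-PPXE (=KM), 200mM KPO4; cpd 10 min RT; NADPH regen, 60 min RT; stop w/ detection buffer, 20 min; luminescence. Normalized to 57 uM ketoconazole.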

[22] = molecular target: Muscarinic acetylcholine receptor M1 (Rattus norvegicus) (UniProt P08482); test: qHTS Assay for Antagonists of Acetylcholine Muscarinic M1 Receptor: Kinetic Measurement of Intracellular Calcium Response (AID 943);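 note: Fluo-4 calcium signal as peak divided by basal fluorescence over 4 min; nearly all actives have a fitted effect of over 75% in size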
Method in brief: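 Rat M1-CHO cells, 2000/well, overnight → Fluo-4 no-wash dye with probenecid, 1 h 37C → compound 10 min, room temp → basal read 6 s → carbachol EC80 (100 nM) → 4 min kinetic read; peak/basal.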

[23] = qHTS Assay for Identification of Small Molecule Antagonists for Thrombopoietin (TPO) Signaling Pathway (AID 918); conditions: TPO-dependent cell signaling reporter, antagonist mode; note: potency is the fitted concentration of half-maximal effect; nearly all actives have a fitted effect of over 60% in size
Method in brief: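 Ba/F3 (murine, hTPO-R, GPIIb-luc reporter); overnight IL-3 withdrawal; cpd + TPO 26 pM final (EC50); 24 h 37 C/5% CO2; Steadylite luminescence after 10 min RT.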

Muscarinic acetylcholine receptor M1 (Rattus norvegicus), sequence (P08482 whole entry, looked up): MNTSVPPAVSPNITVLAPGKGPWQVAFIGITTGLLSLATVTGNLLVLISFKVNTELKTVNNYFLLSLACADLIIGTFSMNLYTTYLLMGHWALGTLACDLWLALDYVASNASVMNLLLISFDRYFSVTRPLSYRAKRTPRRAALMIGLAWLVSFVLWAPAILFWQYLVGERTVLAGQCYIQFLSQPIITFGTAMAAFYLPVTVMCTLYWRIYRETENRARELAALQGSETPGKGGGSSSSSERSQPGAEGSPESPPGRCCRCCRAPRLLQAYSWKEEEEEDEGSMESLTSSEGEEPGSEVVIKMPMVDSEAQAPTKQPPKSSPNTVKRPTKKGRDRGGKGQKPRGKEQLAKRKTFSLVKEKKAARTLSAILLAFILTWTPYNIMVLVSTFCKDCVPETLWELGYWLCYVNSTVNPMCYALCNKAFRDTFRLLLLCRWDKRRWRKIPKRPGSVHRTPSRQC
Guanine nucleotide-binding protein G(i) subunit alpha-1 (Homo sapiens), sequence (P63096 whole entry, looked up): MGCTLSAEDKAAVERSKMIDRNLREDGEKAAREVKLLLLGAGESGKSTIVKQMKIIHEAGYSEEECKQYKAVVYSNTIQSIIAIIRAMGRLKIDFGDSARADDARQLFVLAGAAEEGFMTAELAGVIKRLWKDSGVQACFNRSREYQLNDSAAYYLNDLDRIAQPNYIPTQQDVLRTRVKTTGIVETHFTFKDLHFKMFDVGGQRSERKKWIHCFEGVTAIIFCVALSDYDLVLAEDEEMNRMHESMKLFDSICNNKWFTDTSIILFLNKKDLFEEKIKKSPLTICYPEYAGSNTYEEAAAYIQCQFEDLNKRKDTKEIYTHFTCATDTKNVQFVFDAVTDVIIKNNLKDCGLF
Alpha-galactosidase A (Homo sapiens), sequence (P06280 whole entry, looked up): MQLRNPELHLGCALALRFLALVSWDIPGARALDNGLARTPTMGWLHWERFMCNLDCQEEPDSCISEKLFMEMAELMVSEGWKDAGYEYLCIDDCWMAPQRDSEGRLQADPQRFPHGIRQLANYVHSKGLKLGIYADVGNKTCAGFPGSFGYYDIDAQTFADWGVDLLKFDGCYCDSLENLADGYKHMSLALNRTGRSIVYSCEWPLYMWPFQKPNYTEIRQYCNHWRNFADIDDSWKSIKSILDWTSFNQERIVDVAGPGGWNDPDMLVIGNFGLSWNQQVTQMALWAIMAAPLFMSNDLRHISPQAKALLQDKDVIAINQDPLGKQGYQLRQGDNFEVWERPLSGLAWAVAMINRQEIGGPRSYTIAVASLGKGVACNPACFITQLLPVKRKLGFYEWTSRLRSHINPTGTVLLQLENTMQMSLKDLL
Glucocorticoid receptor (Homo sapiens), sequence (P04150 whole entry, looked up, the tested form may be a part): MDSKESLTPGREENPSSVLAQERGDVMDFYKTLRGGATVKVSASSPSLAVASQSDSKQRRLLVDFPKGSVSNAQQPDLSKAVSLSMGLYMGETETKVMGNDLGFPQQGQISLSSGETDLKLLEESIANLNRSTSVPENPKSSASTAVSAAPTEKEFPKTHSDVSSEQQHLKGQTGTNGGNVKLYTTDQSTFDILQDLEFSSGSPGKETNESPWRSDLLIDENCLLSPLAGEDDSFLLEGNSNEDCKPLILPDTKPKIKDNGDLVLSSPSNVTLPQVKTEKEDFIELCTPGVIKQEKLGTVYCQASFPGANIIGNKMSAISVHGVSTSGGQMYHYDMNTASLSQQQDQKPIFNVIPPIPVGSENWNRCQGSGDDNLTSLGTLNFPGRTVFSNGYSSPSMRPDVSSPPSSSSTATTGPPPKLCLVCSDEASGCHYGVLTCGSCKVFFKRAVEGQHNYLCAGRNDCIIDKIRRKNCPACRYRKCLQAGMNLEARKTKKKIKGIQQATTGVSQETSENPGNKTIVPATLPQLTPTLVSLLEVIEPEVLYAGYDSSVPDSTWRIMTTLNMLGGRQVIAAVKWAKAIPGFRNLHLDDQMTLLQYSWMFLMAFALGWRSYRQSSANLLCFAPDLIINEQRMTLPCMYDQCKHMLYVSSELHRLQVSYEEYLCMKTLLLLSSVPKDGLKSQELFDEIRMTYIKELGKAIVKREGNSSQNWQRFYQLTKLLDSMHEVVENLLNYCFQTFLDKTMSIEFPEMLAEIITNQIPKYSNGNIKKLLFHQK
Pyruvate kinase PKM (Homo sapiens), sequence (P14618 whole entry, looked up): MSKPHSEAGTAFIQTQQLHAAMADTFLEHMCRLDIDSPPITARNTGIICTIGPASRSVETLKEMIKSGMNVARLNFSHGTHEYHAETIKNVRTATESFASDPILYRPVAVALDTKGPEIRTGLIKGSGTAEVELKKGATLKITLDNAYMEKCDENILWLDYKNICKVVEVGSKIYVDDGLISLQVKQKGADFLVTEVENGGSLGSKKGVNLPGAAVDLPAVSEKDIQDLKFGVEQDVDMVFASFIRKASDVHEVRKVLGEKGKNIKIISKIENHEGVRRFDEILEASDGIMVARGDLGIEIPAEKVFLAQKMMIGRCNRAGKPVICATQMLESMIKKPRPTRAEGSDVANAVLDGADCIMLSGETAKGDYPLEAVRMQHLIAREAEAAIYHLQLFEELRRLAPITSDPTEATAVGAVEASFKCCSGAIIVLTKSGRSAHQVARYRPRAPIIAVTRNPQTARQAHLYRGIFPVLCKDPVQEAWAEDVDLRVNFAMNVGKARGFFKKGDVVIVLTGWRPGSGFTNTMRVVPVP
Pyruvate kinase (Leishmania mexicana), sequence (Q27686 2-499 E452W): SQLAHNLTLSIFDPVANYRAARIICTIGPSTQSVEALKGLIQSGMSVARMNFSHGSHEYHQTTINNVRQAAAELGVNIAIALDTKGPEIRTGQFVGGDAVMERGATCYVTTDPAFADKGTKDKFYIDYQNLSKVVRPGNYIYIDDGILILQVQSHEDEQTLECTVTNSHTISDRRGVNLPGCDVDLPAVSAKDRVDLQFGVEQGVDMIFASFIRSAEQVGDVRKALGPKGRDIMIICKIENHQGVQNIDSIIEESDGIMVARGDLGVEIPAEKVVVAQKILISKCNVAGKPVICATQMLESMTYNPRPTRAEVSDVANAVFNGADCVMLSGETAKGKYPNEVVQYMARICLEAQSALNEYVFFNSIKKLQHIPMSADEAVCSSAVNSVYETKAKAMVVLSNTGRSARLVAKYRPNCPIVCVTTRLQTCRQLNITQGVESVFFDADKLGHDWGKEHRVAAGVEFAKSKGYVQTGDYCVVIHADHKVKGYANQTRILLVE
Alpha-galactosidase (Coffea arabica), sequence (Q42656 whole entry, looked up): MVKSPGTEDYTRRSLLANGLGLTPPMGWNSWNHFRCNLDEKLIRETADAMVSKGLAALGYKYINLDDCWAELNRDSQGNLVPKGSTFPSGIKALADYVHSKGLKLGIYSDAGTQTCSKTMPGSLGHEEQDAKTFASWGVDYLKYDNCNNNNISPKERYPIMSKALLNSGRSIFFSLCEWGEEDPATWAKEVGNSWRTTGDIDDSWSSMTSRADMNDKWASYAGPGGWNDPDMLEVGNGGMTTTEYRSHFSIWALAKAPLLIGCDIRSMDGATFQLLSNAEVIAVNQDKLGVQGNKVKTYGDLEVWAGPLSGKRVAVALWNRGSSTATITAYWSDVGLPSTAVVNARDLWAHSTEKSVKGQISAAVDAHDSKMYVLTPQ
3',5'-cyclic-AMP phosphodiesterase 4B (Homo sapiens), sequence (Q07343 whole entry, looked up): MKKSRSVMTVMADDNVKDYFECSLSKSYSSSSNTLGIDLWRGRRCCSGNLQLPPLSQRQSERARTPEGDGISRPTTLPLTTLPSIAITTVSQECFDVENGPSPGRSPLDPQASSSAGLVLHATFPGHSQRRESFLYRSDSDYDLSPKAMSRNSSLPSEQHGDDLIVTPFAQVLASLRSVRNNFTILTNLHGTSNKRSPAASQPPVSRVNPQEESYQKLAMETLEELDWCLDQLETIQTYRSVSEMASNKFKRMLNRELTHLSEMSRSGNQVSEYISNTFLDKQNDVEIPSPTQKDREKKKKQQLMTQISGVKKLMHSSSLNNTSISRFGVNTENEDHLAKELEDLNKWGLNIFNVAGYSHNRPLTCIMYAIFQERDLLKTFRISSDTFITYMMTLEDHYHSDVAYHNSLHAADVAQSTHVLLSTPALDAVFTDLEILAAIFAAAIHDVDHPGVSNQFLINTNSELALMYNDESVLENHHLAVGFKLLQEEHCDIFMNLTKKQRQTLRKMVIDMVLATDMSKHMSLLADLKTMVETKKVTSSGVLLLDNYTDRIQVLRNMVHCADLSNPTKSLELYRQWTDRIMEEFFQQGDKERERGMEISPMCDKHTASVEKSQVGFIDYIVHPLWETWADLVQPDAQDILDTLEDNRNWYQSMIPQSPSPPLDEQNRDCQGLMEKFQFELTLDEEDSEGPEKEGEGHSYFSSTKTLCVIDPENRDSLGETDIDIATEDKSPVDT
Cytochrome P450 1A2 (Homo sapiens), sequence (P05177 whole entry, looked up): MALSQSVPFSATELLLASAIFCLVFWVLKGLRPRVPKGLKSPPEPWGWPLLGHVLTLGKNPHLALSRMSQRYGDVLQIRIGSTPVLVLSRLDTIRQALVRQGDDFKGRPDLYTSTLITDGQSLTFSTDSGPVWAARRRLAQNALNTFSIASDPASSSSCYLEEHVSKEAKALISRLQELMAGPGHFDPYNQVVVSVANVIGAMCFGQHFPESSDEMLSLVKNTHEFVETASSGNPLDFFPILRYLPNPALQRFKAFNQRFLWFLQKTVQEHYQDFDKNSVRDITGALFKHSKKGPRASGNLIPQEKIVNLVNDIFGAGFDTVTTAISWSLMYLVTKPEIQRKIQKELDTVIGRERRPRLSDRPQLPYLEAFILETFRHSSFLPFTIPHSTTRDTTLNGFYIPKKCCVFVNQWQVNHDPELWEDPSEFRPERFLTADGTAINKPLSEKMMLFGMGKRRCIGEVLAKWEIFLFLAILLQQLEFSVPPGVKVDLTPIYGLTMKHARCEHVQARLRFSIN

CC(C)[C@@]1(NC(=O)[C@@H]2C=C3c4cccc5[nH]cc(c45)C[C@@H]3N(C)C2)O[C@]2(O)[C@H]3CCCN3C(=O)[C@H](Cc3ccccc3)N2C1=O
inactive: activity change, negative = inhibition [1] -14% [at 38 µM] | activity change, negative = inhibition [2] 4.28% [at 38 µM] | activity, negative = inhibition [3] 8.76% [at 38 µM] | Potency [4] > 46 µM | Potency [5] > 46 µM | Potency [6] | outcome [7] | Potency [8] | Potency [9]

C[C@]12CC[C@H](O)CC1=CC[C@@H]1[C@H]2CC[C@]2(C)C(=O)CC[C@H]12
inactive: activity change, negative = inhibition [1] 1.1% [at 38 µM] | Potency [10] | activity change, negative = inhibition [2] 2.55% [at 38 µM] | activity, negative = inhibition [3] 3.87% [at 38 µM] | Potency [4] > 46 µM | Potency [5] > 46 µM | outcome [7] | outcome [11] | Potency [12] | outcome [13] | Potency [14] | outcome [15] | outcome [16] | outcome [17] | outcome [18] | outcome [19] | outcome [20]

C=CCN1CC[C@]23c4c5ccc(O)c4O[C@@H]2/C(=N/NC(=O)c2ccccc2)CC[C@@]3(O)[C@H]1C5
inactive: activity change, negative = inhibition [1] -2.73% [at 38 µM] | Potency [10] | activity change, negative = inhibition [2] -2.19% [at 38 µM] | activity, negative = inhibition [3] -23.6% [at 38 µM] | Potency [4] > 46 µM | Potency [5] > 46 µM | Potency [6] | outcome [7] | outcome [11] | Potency [21] | outcome [13] | Potency [22] | Potency [14] | outcome [15] | outcome [16] | outcome [17] | outcome [18] | outcome [19] | outcome [20]

CCn1cnc2c(Nc3cccc(Cl)c3)nc(N[C@@H]3CCCC[C@H]3N)nc21
inactive: Potency [4] > 46 µM | Potency [5] > 46 µM | Potency [6] | outcome [7] | outcome [11] | Potency [21] | Potency [9] | outcome [15] | outcome [16] | outcome [17] | outcome [18] | outcome [19] | outcome [20]
active: activity change, negative = inhibition [1] -111% [at 38 µM] | activity change, negative = inhibition [2] -119% [at 38 µM] | activity, negative = inhibition [3] -30.2% [at 38 µM] | Potency [23] 2.51 µM

CCN(CC)c1ncnc2c1ncn2[C@@H]1O[C@@H](COP(=O)(O)OP(=O)(O)C(Br)(Br)P(=O)(O)O)[C@H](O)[C@@H]1O
inactive: activity change, negative = inhibition [1] 6.32% [at 38 µM] | Potency [10] | activity change, negative = inhibition [2] 8.54% [at 38 µM] | Potency [4] > 46 µM | Potency [5] > 46 µM | Potency [6] | outcome [7] | outcome [11] | outcome [13] | Potency [22] | Potency [14] | outcome [15] | outcome [16] | outcome [17] | outcome [18] | outcome [19] | outcome [20]
